PubChem BioAssay AID1159580 (chemical genetic matrix, 2015)
About 2,000 (36%) of roughly 5,500 compounds were called active. Roughly 18% stayed inconclusive and do not appear here. Cut-off read from the data, not from the text of the source: active = normalized growth mostly below about 0.91 (no sharp cut-off); inconclusive = no clear call, values can overlap the other calls; inactive = mostly above about 0.92. This is one part of the list.

Assay: chemical genetic growth profiling, strain panel (AID 1159580);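 note: tested at 20 µM; growth read once vehicle control cultures reached saturation at 30 °C; 1 = growth at the plate median or of vehicle wells; lower values mean less growth of the strain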
Conditions: S. cerevisiae deletion strains, growth OD

Measured: normalized growth

COc1cc(C(=O)OCCCN2CCCN(CCCOC(=O)c3cc(OC)c(OC)c(OC)c3)CC2)cc(OC)c1OC
inactive: locus YAL040C, strain CLN3, active compounds read low 0.967 | locus YCL061C, strain MRC1 (second series), active compounds read low 1.01 | locus YDR150W, strain NUM1, active compounds read low 0.998 | locus YDR363W, strain ESC2, active compounds read low 1.03 | locus YER002W, strain NOP16, active compounds read low 1.03 | locus YMR307W, strain GAS1, active compounds read low 1.01 | locus YNL175C, strain NOP13, active compounds read low 1.01 | locus YNL197C, strain WHI3, active compounds read low 1 | locus YNL224C, strain SQS1, active compounds read low 1.01 | locus YOR083W, strain WHI5 (second series), active compounds read low 0.972 | locus YPL055C, strain LGE1, active compounds read low 1.02
